High-throughput results: PubChem BioAssay, National Center for Advancing Translational Sciences (NCATS)
Shown are actives, neighbours in structure and some others; about 10% of the full set was active somewhere.
CtBP-E1A blk = qHTS Assay for Inhibitors of the CtBP/E1A Interaction | CtBP / adenovirus E1A interaction (AlphaScreen) | AlphaScreen GST-E1A/His-CtBP binding, 1536-well; stronger effect = lower value | activity change, % (concentration not given with the values) | hit rate 0.49% among 340,000; in the data active = activity change below about -65%; inconclusive = mostly about -30% to -63%
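Homogeneous bead-based format: GST-tagged E1A captured on glutathione donor beads, His-tagged CtBP on nickel acceptor beads; compounds precede bead addition by 2 h at 37 °C.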
G9a block = qHTS Assay for Inhibitors of Histone Lysine Methyltransferase G9a. Histone-lysine N-methyltransferase EHMT2 (Homo sapiens), Q96KQ7. G9a H3K9 monomethylation, AlphaScreen, 2 h. Potency, µM (doses to about 102 µM), most hits filed as inhibitors. hit rate 8.8% among 350,000. AID 504332, 2011; note: nearly all actives have a fitted effect of over 75% in size
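Readings reflect AlphaScreen signal from monomethyl-H3K9 antibody detection. HMT at 20 nM; substrate b-H3K9 500 nM; cofactor SAM 20 uM; 2 h RT reaction; compounds tested as titrations in qHTS with 15 min preincubation.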
JMJD2A Tudor inh = qHTS Assay for Inhibitors of JMJD2A-Tudor Domain | hit rate 4.4% among 390,000 | AlphaScreen JMJD2A-Tudor / H3K4me3 peptide binding | Potency, µM (series often up to 114 µM), usual class: inhibitors | Lysine-specific demethylase 4A (Homo sapiens), O75164; note: nearly all actives have a fitted effect of over 50% in size
Six1-Eya2 inh = qHTS Assay for Inhibitors of the Six1/Eya2 Interaction; AID 651725, 2012; activity change, % (test concentration not listed); AlphaScreen GST-Six1/His-Eya2 binding, biochemical; stronger effect = lower value; hit rate 0.56% among 360,000; in the data active = activity change below about -65%; inconclusive = mostly about -30% to -63%
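Homogeneous AlphaScreen proximity assay pairing GST-Six1 with His-tagged Eya2 (added as 5X mix: 250 nM and 500 nM) in 50 mM Tris pH 8.0, 300 mM NaCl, 1 mM TCEP. Glutathione donor and nickel acceptor beads; 1 h, 37 °C, dark.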
BAZ2B inh = qHTS Assay for Inhibitors of BAZ2B | hit rate 4.4% among 360,000 | AID 504333, 2011 | AlphaScreen BAZ2B-H3K14Ac peptide displacement | Potency, µM (doses to about 114 µM), usual class: inhibitors; note: nearly all actives have a fitted effect of over 60% in size
Target sequence (Q9UIF8 whole entry, looked up): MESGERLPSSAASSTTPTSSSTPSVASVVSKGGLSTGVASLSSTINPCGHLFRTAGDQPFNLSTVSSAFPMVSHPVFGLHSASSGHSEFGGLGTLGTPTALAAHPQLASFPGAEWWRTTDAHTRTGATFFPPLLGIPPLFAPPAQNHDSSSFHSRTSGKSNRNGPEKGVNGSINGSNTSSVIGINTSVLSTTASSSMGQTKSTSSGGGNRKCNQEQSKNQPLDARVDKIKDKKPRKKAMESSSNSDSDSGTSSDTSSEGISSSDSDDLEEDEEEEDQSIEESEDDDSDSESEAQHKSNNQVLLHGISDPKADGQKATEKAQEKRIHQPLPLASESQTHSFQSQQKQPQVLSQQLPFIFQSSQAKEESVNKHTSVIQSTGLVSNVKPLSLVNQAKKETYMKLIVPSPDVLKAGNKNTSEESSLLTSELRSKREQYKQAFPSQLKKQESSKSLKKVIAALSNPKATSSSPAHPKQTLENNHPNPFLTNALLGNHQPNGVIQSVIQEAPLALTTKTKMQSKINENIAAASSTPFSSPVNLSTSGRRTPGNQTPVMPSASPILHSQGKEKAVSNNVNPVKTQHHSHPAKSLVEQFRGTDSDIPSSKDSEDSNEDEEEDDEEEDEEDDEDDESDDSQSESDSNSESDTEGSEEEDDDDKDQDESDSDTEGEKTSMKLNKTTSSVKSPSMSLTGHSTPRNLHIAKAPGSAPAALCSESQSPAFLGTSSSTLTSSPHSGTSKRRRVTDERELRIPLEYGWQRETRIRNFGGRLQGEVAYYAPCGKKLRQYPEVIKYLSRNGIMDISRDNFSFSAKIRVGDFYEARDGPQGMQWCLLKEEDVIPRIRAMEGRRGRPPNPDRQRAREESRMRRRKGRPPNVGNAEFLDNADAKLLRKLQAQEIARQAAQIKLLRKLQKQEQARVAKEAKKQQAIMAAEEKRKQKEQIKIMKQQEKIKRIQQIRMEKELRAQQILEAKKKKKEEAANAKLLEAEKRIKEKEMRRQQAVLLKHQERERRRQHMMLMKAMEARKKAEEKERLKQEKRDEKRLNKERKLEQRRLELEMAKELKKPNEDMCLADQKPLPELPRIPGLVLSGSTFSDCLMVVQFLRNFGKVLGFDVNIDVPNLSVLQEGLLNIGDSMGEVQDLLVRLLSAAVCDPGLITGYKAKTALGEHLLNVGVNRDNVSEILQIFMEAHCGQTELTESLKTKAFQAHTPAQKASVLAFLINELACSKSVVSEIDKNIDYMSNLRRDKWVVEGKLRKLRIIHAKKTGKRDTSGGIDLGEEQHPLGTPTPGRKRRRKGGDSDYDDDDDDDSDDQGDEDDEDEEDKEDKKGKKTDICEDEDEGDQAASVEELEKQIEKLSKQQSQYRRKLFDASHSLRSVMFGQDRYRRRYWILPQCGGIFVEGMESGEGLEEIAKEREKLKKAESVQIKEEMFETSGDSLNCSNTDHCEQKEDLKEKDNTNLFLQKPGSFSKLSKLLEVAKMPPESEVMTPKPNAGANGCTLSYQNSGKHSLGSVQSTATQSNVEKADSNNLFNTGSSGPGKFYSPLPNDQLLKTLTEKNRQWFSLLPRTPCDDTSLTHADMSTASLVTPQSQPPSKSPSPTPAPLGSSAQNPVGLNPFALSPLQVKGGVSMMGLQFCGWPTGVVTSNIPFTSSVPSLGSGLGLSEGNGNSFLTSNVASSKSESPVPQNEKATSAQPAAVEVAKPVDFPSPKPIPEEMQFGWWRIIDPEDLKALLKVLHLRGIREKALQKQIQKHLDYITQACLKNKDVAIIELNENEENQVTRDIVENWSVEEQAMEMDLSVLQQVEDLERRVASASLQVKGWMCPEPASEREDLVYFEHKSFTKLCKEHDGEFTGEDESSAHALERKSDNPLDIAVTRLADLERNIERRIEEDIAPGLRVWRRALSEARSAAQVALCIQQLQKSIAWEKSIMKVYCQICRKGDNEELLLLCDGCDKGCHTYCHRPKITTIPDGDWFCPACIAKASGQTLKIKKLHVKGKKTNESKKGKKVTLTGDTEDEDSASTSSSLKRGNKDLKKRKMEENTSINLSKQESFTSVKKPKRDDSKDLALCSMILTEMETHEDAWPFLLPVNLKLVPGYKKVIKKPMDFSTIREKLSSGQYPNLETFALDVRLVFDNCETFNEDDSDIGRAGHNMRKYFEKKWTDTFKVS
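BAZ2B 50 nM plus b-H3(5-23)K14Ac 50 nM, PBS pH 7.4/0.01% Tween-20, 30 min RT; compound added (max 110 uM), 30 min RT; streptavidin donor/Ni-chelate acceptor beads 10 ug/mL final, 20 min dark; AlphaScreen read.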
HP1b binding inh = HTS for Inhibitors of HP1-beta Chromodomain Interactions with Methylated Histone Tails; AlphaScreen HP1-beta / biotin-H3K9me3 peptide binding; Potency, µM (titrated, usually from 114 µM), actives largely listed as inhibitors; hit rate 0.56% among 390,000; AID 540317, 2011; note: nearly all actives have a fitted effect of over 70% in size
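HP1-beta protein (50 nM final) preincubated 30 min at room temperature with biotinylated H3(1-18)K9me3 peptide (50 nM) in PBS pH 7.4, 0.01% Tween-20, then compound added for 30 min. AlphaScreen streptavidin donor/nickel chelate acceptor beads (10 ug/mL final), 30 min dark, luminescence read.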
Numbers stand for hits; i = inactive; ? = inconclusive; nt = no result shown; ! = a repeat was not active; [ ] = dose if it differs, or a comment. Unless noted, calls come from the whole dose curve; as a rule, active = well fitted inhibition curve with a large enough effect; inconclusive = small, poorly fitted or top-dose-only effect; inactive = no such curve, though single readings can be large or run the other way.

SMILES	CtBP-E1A blk	G9a block	JMJD2A Tudor inh	Six1-Eya2 inh	BAZ2B inh	HP1b binding inh
Cc1cc(C)cc(Nc2ncnc3c2nc2n3CCCC2)c1	nt	i	i	nt	i	i
O=C(Nc1ccc(C(=O)OCc2cc(=O)n3ccsc3n2)cc1)c1cccc(F)c1	nt	i[12.7 µM]	i	nt	i	i
CC(NC(N)=O)C(=O)Nc1ccc(Cl)c(S(=O)(=O)Nc2ccc(Cl)cc2)c1 (stereo not drawn)	nt	i	i	i	i	i
CC1(NC(=O)CC[N+](C)(C)CCO)CS(=O)(=O)CC1S(=O)(=O)[O-] (stereo not drawn)	nt	?	nt	nt	50µM	nt
CC(C)(C)c1ccccc1OCC(=O)Nc1ncn[nH]1	i	35.5µM	i	i	?	i
Cc1cc(OC(=O)c2ccc(C)c(C)c2)c([N+](=O)[O-])c(=O)[nH]1	nt	i	i	i	i	i
CCOc1ccc(CCNC(=O)c2ccc3c(c2)c(C)c(C)n3Cc2ccccc2)cc1OCC	nt	i	?	nt	?	i
CC(C)(C)c1ccc(O)c(O)c1	i	i[0.501 µM]	13µM	i	i	?
NC(=O)CC(NC(=O)c1ccc(Br)cc1)c1ccc(NC2CCCCC2)c([N+](=O)[O-])c1 (stereo not drawn)	i	nt	i	i	i	i
COc1ccc(NC(=O)CC(C)NCCCN2CCCC2=O)cc1 (stereo not drawn)	i	56µM	18µM	i	?	?
Cc1ccc(S(=O)(=O)NC(=O)c2ccc(Br)o2)cc1	i	35.5µM!	i	i	i	i
CCCS(=O)(=O)N1CCC(C(=O)NCCOC)CC1	nt	i	i	nt	i	i
Cc1nn(CCC(=O)NNC(=S)Nc2ccc([N+](=O)[O-])cc2)c(C)c1[N+](=O)[O-]	nt	8.9µM	i	i	i	i
CCOC(=O)c1ccc(N2C(=O)c3n[nH]c(-c4ccco4)c3C2c2ccc(OCC)cc2)cc1 (stereo not drawn)	nt	i	?	nt	nt	i
COc1ccc(OC)c(NC(=O)C2CCCN(S(=O)(=O)c3ccc4[nH]c(=O)ccc4c3)C2)c1 (stereo not drawn)	nt	i	i	nt	i	i
CC1(CCBr)C(=O)N(c2ccccc2)c2ccccc21 (stereo not drawn)	i	i[0.501 µM]	i	i	i	i
CC(/C=C1\N=C(SCc2ccccc2Cl)SC1=O)=C\c1ccccc1	i	i	56µM	i	?	?
CC(=O)C1=C(C)OC(N)=C(C#N)C1c1cccc2ccccc12 (stereo not drawn)	i	nt	i	i	i	i
C[C@H]1c2cccc(O)c2C(O)=C2C(=O)[C@]3(O)C(O)=C(C(N)=O)C(=O)C(N(C)C)[C@@H]3[C@@H](O)C21 (stereo partly drawn)	nt	3.2µM	nt	nt	nt	nt
COc1cccc(-c2cc(=O)c3cc(NC(=O)c4ccc(Cl)cc4)ccc3[nH]2)c1	i	50.1µM	i	i	i	i
CCCN(CC(=O)Nc1cccc(Br)c1)CC(=O)Nc1ccc(F)c(F)c1F	i	11µM	i	i	i	i
CCOC(=O)c1ccc2c(c1)[C@@H]1C=CC[C@@H]1[C@H](c1cccc(OC)c1OC)N2	nt	i	i	nt	i	i
Cc1ccc(-c2csc3nc(CSc4nnc(-c5ccc(Cl)cc5)n4C)[nH]c(=O)c23)cc1	i	22.4µM	i	i	i	i
CCN(CC)CCCNC(=O)c1nn(-c2ccc(OC)c(Cl)c2)c(=O)c2c1c1ccccc1n2C	nt	i	i	nt	nt	i
CC(C)=C1C2CCC1C(C(=O)Nc1cc(C)cc(C)c1)C2C(=O)O (stereo not drawn)	i	39.8µM	i	i	i	i
SMILES	CtBP-E1A blk	G9a block	JMJD2A Tudor inh	Six1-Eya2 inh	BAZ2B inh	HP1b binding inh
COc1ccc(C2CC(c3ccccc3O)=NN2c2ccccc2)cc1 (stereo not drawn)	i	nt	i	i	nt	i
Brc1ccc(-c2csc(NC3=NCCCCC3)n2)cc1	i	i	i	i	i	i
O=C(Nc1c2ccccc2nc2ccccc12)C(Cl)(Cl)Cl	i	45µM	i	i	i	i
Cc1cc(C)nc(SCc2nnc(SCC(=O)Nc3nc(-c4ccccc4)cs3)n2C)n1	i	i	i[11.4 µM]	i	i	i
COc1ccc2oc(C(=O)OCC(=O)N3CCN(S(=O)(=O)c4ccccc4)CC3)c(C)c2c1	i	50µM	i	i	i	i
CCCCOC(=O)c1ccc(NC(=O)/C(C#N)=C/c2ccc(C)o2)cc1	nt	i	i	nt	i	i
COc1ccc(N2CCN(C(=O)COc3cccc4ccccc34)CC2)cc1	?	nt	31.6µM	?	11.2µM	?
COc1ccc(C(=O)OCC(=O)NCc2ccco2)cc1OC	i	44.7µM	i	i	i	i
COc1cc(S(=O)(=O)n2ccnc2C(C)C)ccc1Br	nt	i	i	nt	i	i
Cc1ccc(NCc2ccccc2OCc2ccccc2F)cc1	i	?	?	i	?	i
NC(=O)c1c(NC(=O)c2ccncc2)sc2c1CCCCCC2	i	i	i	i	i	i
Cc1ccc(C(=O)Oc2cc(C)[nH]c(=O)c2[N+](=O)[O-])cc1	i	i	i	i	i	i
COCC(=O)Nc1nc2n(n1)C(c1ccccc1Cl)CC(c1ccc(OC)cc1)N2 (stereo not drawn)	i	?	i	i	?	i
COc1ccccc1NC(=O)N1c2ccccc2Sc2ccccc21	nt	i	i	nt	i	i
Cc1c(-n2cc(C(=O)c3cc(F)ccc3O)cc(C#N)c2=O)c(=O)n(-c2ccccc2)n1C	i	i	i	i	?	i
COc1cccc(/C=C2\SC(=S)N(CCC(=O)Nc3ccc(O)cc3)C2=O)c1	i	i	i	i	i	i
